# Several values for one entry are separate records, joined by “and”; a condition that tells them apart may be missing. Equal values may be shown once. Inconclusive results are not listed. A call without a number means that no potency is given here. Some compounds were tested as several samples or in several runs, with calls that do not always agree. Activity calls are given as the source filed them. Calls follow the shape of the dose curve; as a rule, active = well fitted curve in the direction sought with a large enough effect in the repeat runs; inconclusive = weak or mixed curves; inactive = no such curve, though single readings can be large; an effect the other way counts as inactive or inconclusive.
# Tests used:
# [1] = qHTS RealTime-Glo MT Cell Viability Assay in HepG2 cells - 8 hour (AID 1224873); also: nearly all actives have a fitted effect of over 55% in size; also: potency is read from the fitted curve at half-maximal effect
# Summary of the method: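 HepG2 cells (600/well) mixed with RealTime-Glo MT reagent, settled 5 h at 37 C/5% CO2 before compound addition. Nonlytic NanoLuc luminescence from viable-cell prosubstrate reduction read repeatedly during 40 h treatment at 37 C.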
# [2] = qHTS RealTime-Glo MT Cell Viability Assay in HEK293 cells - 40 hour (AID 1224874); details: RealTime-Glo luminescence; max response: stronger effect = lower value; also: nearly all actives have a fitted effect of over 50% in size; also: potency is read from the fitted curve at half-maximal effect
# Summary of the method: (§1)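 HEK293 cells mixed with RealTime-Glo reagents (NanoLuc plus cell-permeant prosubstrate) at 600 cells/well, preincubated 5 h at 37 C/5% CO2, then given 23 nL compound in DMSO. Nonlytic luminescence from viable cells was read at 0, 8, 16, 24, 32 and 40 h.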
# [3] = A CellTox Green Cytotoxicity Assay to monitor cytotoxicity in HepG2 cells - 16 hour (AID 1224876); also: nearly all actives have a fitted effect of over 45% in size; also: potency is read from the fitted curve at half-maximal effect
# Summary of the method: (§2)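 HepG2 cells were seeded together with the CellTox Green dye at 600 cells/well, left 5 h at 37 C/5% CO2, then given compounds in DMSO. Fluorescence from dye bound to dead-cell DNA was read repeatedly over 40 h of treatment at 37 C.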
# [4] = A CellTox Green Cytotoxicity Assay to monitor cytotoxicity in HepG2 cells - 24 hour (AID 1224878); also: nearly all actives have a fitted effect of over 45% in size; also: potency is read from the fitted curve at half-maximal effect
# Summary of the method: as §2
# [5] = A CellTox Green Cytotoxicity Assay to monitor cytotoxicity in HepG2 cells - 40 hour (AID 1224879); also: nearly all actives have a fitted effect of over 40% in size; also: potency is read from the fitted curve at half-maximal effect
# Summary of the method: as §2
# [6] = qHTS RealTime-Glo MT Cell Viability Assay in HEK293 cells - 0 hour (AID 1224880); also: top concentration of the series differs between compounds; nearly all actives have a fitted effect of over 45% in size
# Summary of the method: as §1
# [7] = A CellTox Green Cytotoxicity Assay to monitor cytotoxicity in HEK293 cells - 32 hour (AID 1224881); also: nearly all actives have a fitted effect of over 40% in size; also: potency is read from the fitted curve at half-maximal effect
# Summary of the method: (§3)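 HEK293 cells premixed with CellTox Green dye were seeded at 600 cells/well and left 5 h at 37 C/5% CO2 before pin transfer of 23 nL compound in DMSO. Fluorescence from dye bound to dead-cell DNA was read during 40 h treatment.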
# [8] = A CellTox Green Cytotoxicity Assay to monitor cytotoxicity in HepG2 cells - 0 hour (AID 1224882); also: nearly all actives have a fitted effect of over 35% in size
# Summary of the method: as §2
# [9] = A CellTox Green Cytotoxicity Assay to monitor cytotoxicity in HepG2 cells - 32 hour (AID 1224883); also: nearly all actives have a fitted effect of over 50% in size; also: potency is read from the fitted curve at half-maximal effect
# Summary of the method: as §2
# [10] = A CellTox Green Cytotoxicity Assay to monitor cytotoxicity in HEK293 cells - 8 hour (AID 1224884); also: nearly all actives have a fitted effect of over 35% in size; also: potency is read from the fitted curve at half-maximal effect
# Summary of the method: as §3
# [11] = qHTS RealTime-Glo MT Cell Viability Assay in HepG2 cells - 16 hour (AID 1224885); also: nearly all actives have a fitted effect of over 50% in size; also: potency is read from the fitted curve at half-maximal effect
# Summary of the method: (§4)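 HepG2 suspension premixed with RealTime-Glo reagents is plated at 600 cells per well and left 5 h at 37 C/5% CO2. Compounds in DMSO then go in, and bioluminescence reflecting viable cell number is recorded over 40 h.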
# [12] = qHTS RealTime-Glo MT Cell Viability Assay in HEK293 cells - 8 hour (AID 1224887); also: nearly all actives have a fitted effect of over 50% in size; also: potency is read from the fitted curve at half-maximal effect
# Summary of the method: as §1
# [13] = A CellTox Green Cytotoxicity Assay to monitor cytotoxicity in HEK293 cells - 16 hour (AID 1224888); also: nearly all actives have a fitted effect of over 35% in size; also: potency is read from the fitted curve at half-maximal effect
# Summary of the method: as §3
# [14] = A CellTox Green Cytotoxicity Assay to monitor cytotoxicity in HepG2 cells - 8 hour (AID 1224890); also: nearly all actives have a fitted effect of over 45% in size; also: potency is read from the fitted curve at half-maximal effect
# Summary of the method: as §2
# [15] = A CellTox Green Cytotoxicity Assay to monitor cytotoxicity in HEK293 cells - 24 hour (AID 1224875); also: nearly all actives have a fitted effect of over 45% in size; also: potency is read from the fitted curve at half-maximal effect
# Summary of the method: as §3
# [16] = qHTS RealTime-Glo MT Cell Viability Assay in HepG2 cells - 0 hour (AID 1224889); also: nearly all actives have a fitted effect of over 50% in size; also: potency is read from the fitted curve at half-maximal effect
# Summary of the method: as §4
# [17] = qHTS assay to identify small molecule antagonists of the estrogen receptor alpha (ER-alpha) signaling pathway using the BG1 cell line in the presence of 0.1 nM 17-beta-estradiol - cell viability counter screen (AID 1259241); also: nearly all actives have a fitted effect of over 40% in size; also: potency is read from the fitted curve at half-maximal effect
# Summary of the method: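 Live-cell protease activity (CellTiter-Fluor fluorescence, 30 min) was read in the same wells after VM7Luc4E2 cells had been exposed to compounds with 0.1 nM 17beta-estradiol for 22 hr at 37C.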
# [18] = qHTS RealTime-Glo MT Cell Viability Assay in HepG2 cells - 32 hour (AID 1224877); also: nearly all actives have a fitted effect of over 55% in size; also: potency is read from the fitted curve at half-maximal effect
# Summary of the method: as §4
# [19] = qHTS RealTime-Glo MT Cell Viability Assay in HEK293 cells - 24 hour (AID 1224886); also: nearly all actives have a fitted effect of over 50% in size; also: potency is read from the fitted curve at half-maximal effect
# Summary of the method: (§5)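 Reads taken at 0, 8, 16, 24, 32 and 40 h from the same wells. HEK293 cells (600/well) carried RealTime-Glo reagents from seeding, with compound added after a 5 h settle at 37 C.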
# [20] = qHTS RealTime-Glo MT Cell Viability Assay in HEK293 cells - 16 hour (AID 1224872); also: nearly all actives have a fitted effect of over 50% in size; also: potency is read from the fitted curve at half-maximal effect
# Summary of the method: as §5
structure (smiles),measurement,setting,value
O=[N+]([O-])O.O=[N+]([O-])O.[Cd],Potency,[1],inactive
same,Potency,[2],24.5 µM (active)
same,Potency,[3],inactive
same,Potency,[4],49 µM (active)
same,Potency,[5],43.6 µM (active)
same,Potency,[6],inactive
same,Potency,[7],38.9 µM (active)
same,Potency,[8],inactive
same,Potency,[9],43.6 µM (active)
same,Potency,[10],inactive
same,Potency,[11],inactive
same,Potency,[12],inactive
same,Potency,[13],inactive
same,Potency,[14],inactive
CC(=O)[O-].CC(=O)[O-].[Hg+2],Potency,[1],2.45 µM (active)
same,Potency,[2],1.55 µM (active)
same,Potency,[15],21.9 µM (active)
same,Potency,[3],2.75 µM (active)
same,Potency,[4],2.19 µM (active)
same,Potency,[5],1.55 µM (active)
same,Potency,[7],7.76 µM (active)
same,Potency,[9],1.74 µM (active)
same,Potency,[10],43.6 µM (active)
same,Potency,[11],2.45 µM (active)
same,Potency,[12],2.19 µM (active)
same,Potency,[13],24.5 µM (active)
same,Potency,[16],30.9 µM (active)
same,Potency,[14],3.09 µM (active)
same,Potency,[17],17.2 µM (active)
Cc1cc(SCc2sc(-c3ccc(C(F)(F)F)c(F)c3)nc2C)ccc1OCC(=O)O,Potency,[1],inactive
same,Potency,[15],inactive
same,Potency,[3],inactive
same,Potency,[18],inactive
same,Potency,[4],inactive
same,Potency,[5],inactive
same,Potency,[6],inactive
same,Potency,[7],inactive
same,Potency,[8],inactive
same,Potency,[9],inactive
same,Potency,[11],inactive
same,Potency,[12],inactive
same,Potency,[16],inactive
same,Potency,[14],inactive
same,Potency,[17],inactive
c1ccc2c(c1)OCC(C1=NCCN1)O2 (stereo unspecified),Potency,[1],inactive
same,Potency,[2],19 µM (active)
same,Potency,[15],inactive
same,Potency,[3],inactive
same,Potency,[18],inactive
same,Potency,[4],inactive
same,Potency,[6],inactive
same,Potency,[7],19 µM (active)
same,Potency,[9],inactive
same,Potency,[11],inactive
same,Potency,[12],inactive
same,Potency,[13],inactive
same,Potency,[16],inactive
same,Potency,[14],inactive
same,Potency,[17],inactive
COc1cc(C=O)cc2c1[C@H](COC(N)=O)[C@]1(OC(C)=O)ON2C[C@H]2[C@@H]1N2C(C)=O,Potency,[1],inactive
same,Potency,[2],0.0309 µM (active)
same,Potency,[15],inactive
same,Potency,[3],inactive
same,Potency,[4],0.11 µM (active)
same,Potency,[5],0.0776 µM (active)
same,Potency,[7],inactive
same,Potency,[8],inactive
same,Potency,[9],0.0977 µM (active)
same,Potency,[19],0.245 µM (active)
same,Potency,[12],inactive
same,Potency,[16],inactive
same,Potency,[14],inactive
CC(C)CCCCCCCOP(=O)(Oc1ccccc1)Oc1ccccc1,Potency,[1],inactive
same,max response,[2],-33.6% (inactive)
same,Potency,[15],inactive
same,Potency,[3],inactive
same,Potency,[4],inactive
same,Potency,[5],inactive
same,Potency,[6],inactive
same,Potency,[7],inactive
same,Potency,[8],inactive
same,Potency,[9],inactive
same,Potency,[10],inactive
same,Potency,[11],inactive
same,Potency,[13],inactive
same,Potency,[14],inactive
same,Potency,[17],inactive
CC(C)(C)C(O)/C(=C\c1ccc(Cl)cc1Cl)n1cncn1 (stereo unspecified),Potency,[20],29.7 µM (active)
same,Potency,[2],26.5 µM (active)
same,Potency,[5],52.8 µM (active)
same,Potency,[6],inactive
same,Potency,[8],inactive
same,Potency,[9],59.3 µM (active)
same,Potency,[10],inactive
same,Potency,[19],26.5 µM (active)
same,Potency,[12],47.1 µM (active)
same,Potency,[13],inactive
same,Potency,[16],inactive
same,Potency,[14],inactive
CC(C)CC(C)(c1ccc(O)cc1)c1ccc(O)cc1,Potency,[20],43.8 µM (active) and inactive
same,Potency,[2],27.6 µM (active)
same,Potency,[3],43.8 µM (active)
same,Potency,[18],inactive
same,Potency,[4],43.8 µM (active)
same,Potency,[6],inactive
same,Potency,[7],49.1 µM (active)
same,Potency,[8],inactive
same,Potency,[9],43.8 µM (active)
same,Potency,[10],24.6 µM (active) and inactive
same,Potency,[19],43.8 µM (active)
same,Potency,[12],43.8 µM (active) and inactive
same,Potency,[16],inactive
same,Potency,[14],inactive and 49 µM (active)
same,Potency,[17],inactive
CC1(c2ccc(Oc3ccccc3)cc2)OC(=O)N(Nc2ccccc2)C1=O (stereo unspecified),Potency,[1],49.3 µM (active)
same,Potency,[2],49.3 µM (active)
same,Potency,[5],55.3 µM (active)
same,Potency,[6],inactive
same,Potency,[11],49.3 µM (active)
same,Potency,[19],43.9 µM (active)
same,Potency,[16],inactive
same,Potency,[17],21.8 µM (active)
Cn1cc(C2=C(c3cn(C4CCN(Cc5ccccn5)CC4)c4ccccc34)C(=O)NC2=O)c2ccccc21,Potency,[20],inactive
same,Potency,[15],inactive
same,Potency,[4],inactive
same,Potency,[6],inactive
same,Potency,[7],inactive
same,Potency,[8],inactive
same,Potency,[9],inactive
same,Potency,[10],inactive
same,Potency,[19],inactive
same,Potency,[12],inactive
same,Potency,[13],inactive
same,Potency,[16],inactive
same,Potency,[17],inactive
C[C@]12CC[C@H]3[C@@H](CCC4=CC(=O)CC[C@@]43C)[C@@H]1CC[C@@H]2O,Potency,[1],inactive
same,Potency,[2],48.6 µM (active)
same,Potency,[15],inactive
same,Potency,[3],inactive
same,Potency,[18],inactive
same,Potency,[4],inactive
same,Potency,[6],inactive
same,Potency,[9],inactive
same,Potency,[10],inactive
same,Potency,[11],inactive
same,Potency,[19],54.6 µM (active)
same,Potency,[12],inactive
same,Potency,[13],inactive
same,Potency,[16],21.7 µM (active)
same,Potency,[14],inactive
same,Potency,[17],inactive
CCOP(=O)(NC(C)C)Oc1ccc(SC)c(C)c1 (stereo unspecified),Potency,[1],inactive
same,Potency,[2],13.8 µM (active)
same,Potency,[15],inactive
same,Potency,[18],inactive
same,Potency,[6],inactive
same,Potency,[7],inactive
same,Potency,[8],inactive
same,Potency,[10],inactive
same,Potency,[11],inactive
same,Potency,[16],inactive
same,Potency,[17],inactive
O=C(CCl)Nc1ccccc1,Potency,[1],inactive
same,Potency,[2],38.9 µM (active)
same,Potency,[15],inactive
same,Potency,[3],inactive
same,Potency,[18],inactive
same,Potency,[8],inactive
same,Potency,[9],inactive
same,Potency,[11],inactive
same,Potency,[19],43.6 µM (active)
same,Potency,[12],inactive
same,Potency,[16],inactive
same,Potency,[17],61.1 µM (active)
CC(=O)[O-].CC(=O)[O-].O.O.[Cd+2],Potency,[1],inactive
same,Potency,[2],15.3 µM (active)
same,Potency,[5],27.2 µM (active)
same,Potency,[6],inactive
same,Potency,[8],inactive
same,Potency,[9],27.2 µM (active)
same,Potency,[10],inactive
same,Potency,[16],inactive
same,Potency,[14],inactive
O=C(O)c1cc[c]([Hg][Cl])cc1,Potency,[1],34.7 µM (active)
same,Potency,[2],15.5 µM (active)
same,Potency,[15],24.5 µM (active)
same,Potency,[3],38.9 µM (active)
same,Potency,[18],24.5 µM (active)
same,Potency,[4],27.5 µM (active)
same,Potency,[5],19.5 µM (active)
same,Potency,[6],inactive
same,Potency,[7],21.9 µM (active)
same,Potency,[8],inactive
same,Potency,[9],21.9 µM (active)
same,Potency,[10],inactive
same,Potency,[11],30.9 µM (active)
same,Potency,[12],34.7 µM (active)
same,Potency,[16],inactive
same,Potency,[14],38.9 µM (active)
same,Potency,[17],inactive
Oc1ccc(C(c2ccc(O)cc2)(C(F)(F)F)C(F)(F)F)cc1,Potency,[1],inactive
same,Potency,[2],38.7 µM (active)
same,Potency,[3],54.9 µM (active)
same,Potency,[18],inactive
same,Potency,[4],54.7 µM (active) and 24.5 µM (active)
same,Potency,[5],54.7 µM (active) and 54.9 µM (active)
same,Potency,[6],inactive
same,Potency,[7],43.4 µM (active) and inactive
same,Potency,[8],inactive
same,Potency,[9],54.7 µM (active) and 54.9 µM (active)
same,Potency,[10],inactive
same,Potency,[11],inactive
same,Potency,[19],43.4 µM (active)
same,Potency,[16],inactive
same,Potency,[14],inactive
same,Potency,[17],inactive
